Here are results for 62 molecules from PubChem BioAssay AID2435 (The Scripps Research Institute Molecular Screening Center, 2010).

Each structure is given as a SMILES string. In all, about 320,000 compounds went through this assay and about 1,000 (0.31%) were called active. Only a selection was taken, and actives are over-represented in it overall. A number with no mark means an inactive call.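 Rule for the calls: active = activation above the mean of all tested compounds plus 3 SD, cutoff set per screening run (cut at about 20% in these data); inactive = the rest.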

Sequence of Oxytocin receptor (Homo sapiens) (P30559 whole entry, looked up): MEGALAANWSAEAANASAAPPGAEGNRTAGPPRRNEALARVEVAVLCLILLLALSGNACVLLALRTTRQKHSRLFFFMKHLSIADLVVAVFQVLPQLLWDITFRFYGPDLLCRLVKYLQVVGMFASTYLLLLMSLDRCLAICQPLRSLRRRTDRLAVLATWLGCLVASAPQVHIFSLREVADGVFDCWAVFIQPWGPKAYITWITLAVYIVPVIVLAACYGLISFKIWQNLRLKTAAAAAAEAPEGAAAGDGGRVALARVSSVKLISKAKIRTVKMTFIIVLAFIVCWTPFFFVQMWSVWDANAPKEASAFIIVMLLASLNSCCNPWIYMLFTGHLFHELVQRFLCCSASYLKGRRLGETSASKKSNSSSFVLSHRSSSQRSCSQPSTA

This assay has as its target Oxytocin receptor (Homo sapiens) (UniProt P30559). The assay can be described thus: human OXTR agonists, primary screen, fluorescence, CHO-OTR cells, Fluo-8 calcium (AID 2435).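 Note: peak over basal fluorescence ratio from a 100 s FLIPR kinetic read.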 The note with it: Fluo-8 calcium fluorescence, at 3 µM, stronger effect = higher value, normalized: DMSO 0%, oxytocin 100%.
Turning to `CCOc1ccc(/C=C(/NC(=O)c2ccccc2)C(=O)NCCC(=O)O)cc1`, the activation was 0.74%.
In the case of `CC(/C=C/c1ccccc1)=N\NC(=O)C1CC1(C)c1ccccc1` (configuration not stated) it was -2.09%; in that of `Cc1nc(C(=O)Nc2ccc(Cl)cc2)sc1C1(C)CC(c2ccccc2)=NO1` (configuration not stated), 0.47%; in that of `O=c1c2ccccc2nc2n1C(CSc1ccc(Cl)cc1)CN2` (configuration not stated), 25.6% (active).
As for `O=C(CSc1nc2ncccc2[nH]1)Nc1ccc2c(c1)OCCO2`, the activation was -2.32%.
The result for `Cc1cc(S(=O)(=O)N2CCOCC2)ccc1OCC(=O)Nc1cccc(C(F)(F)F)c1` reads 0.91%; that for `CCOc1ncccc1C(=O)NCCc1ccc(OC)cc1`, -1.34%; that for `COc1cc(C(F)(F)F)c(C(=O)N(C)c2ccc(Cl)cc2)cn1`, -1.66%.
In the case of `COc1cccc(CNCCc2c[nH]c3ccccc23)c1OCc1ccccc1F` it was 23.9% (active); in that of `N#C/C(=C/c1ccc(N2CCOCC2)o1)C(=O)N1CCOCC1`, 4.33%.
The result for `O=C(COc1ccc(Cl)cc1)NC(=S)Nc1ccccc1N1CCOCC1` reads -0.94%; that for `O=C(CCCN=C1NS(=O)(=O)c2ccccc21)OCC(=O)c1ccc(F)c(F)c1`, 30.8% (active); that for `COC(=O)CSc1nc2ccccc2c(=O)n1Cc1ccccc1`, -1.02%.
Take `O=C(Nc1ccc(S(=O)(=O)Nc2ncccn2)cc1)C12CC3CC(CC(C3)C1)C2`: the activation was -0.32%.
The result for `COc1ccc(C(=O)NNC(=S)NC(=O)c2ccccc2[N+](=O)[O-])cc1` reads -2.16%; that for `CC(=O)Nc1ccc(S(=O)(=O)N(C)c2ccc(OCC(=O)OCC(=O)N3CCCCC3)cc2)cc1`, 0.24%; that for `COc1cc(OC)cc(C(=O)N[C@H](C(=O)OCC(=O)NC(C)c2ccccc2)C(C)C)c1` (some centres not stated), 76.7% (active).
In the case of `O=C(NCc1cccnc1)C12CC3CC(CC(C3)C1)C2` it was -0.43%; in that of `O=C(C1CCCO1)N(Cc1ccccc1)c1ccccc1` (configuration not stated), -1.09%.
On to `Cc1onc(-c2c(Cl)cccc2Cl)c1C(=O)NNC(=O)c1c(-c2c(Cl)cccc2Cl)noc1C`, for which the activation is -1.38%.
With `Cc1cccn2c(=O)c(/C=C(\C#N)C(N)=O)c(N3CCCCCC3)nc12`, the activation was -2.52%.
On to `Cc1nc(CC(=O)NNS(=O)(=O)c2ccc(F)c(Cl)c2)cs1`, for which the activation was -0.41%.
The result for `Cc1ccc(NC(=O)C(CC(=O)O)C2CCCO2)c(C)c1` (configuration not stated) reads -0.43%.
Take `Cc1ccc(NC(=S)NC(=O)c2ccc(-c3ccccc3)cc2)cc1`: the activation is 1.22%.
In the case of `COC(=O)c1ccc(COC(=O)C2CCN(S(=O)(=O)c3c(Cl)cccc3Cl)CC2)o1` it was 0.45%; in that of `CCC(C(=O)OCC(=O)Nc1ccc(C(=O)Nc2ccc(OC)cc2)cc1)c1ccccc1` (configuration not stated), 5.16%.
In the case of `Cc1ccc(OS(=O)Nc2cccc3nccnc23)cc1` (configuration not stated) it was 0.23%; in that of `Cc1ccc(OCC(=O)NCCCNC(=O)c2ccco2)cc1C`, 0.98%.
`Cc1cc(C)c(S(=O)(=O)N2C=CC(C(F)(F)F)=NCC2)c(C)c1`: the activation was 0.69%.
The result for `Cc1cc(F)ccc1N1CCC(N2CCN(C)C(CCO)C2)CC1` (configuration not stated) reads 0.09%; that for `Cc1ccc2c(c1)N(CC(=O)N1CCC(C)CC1)C(=O)c1cccnc1O2`, 1.7%; that for `CCN1/C(=C\c2ccc3ccccc3[n+]2CC)Sc2cc(C)ccc21`, 23.2% (active).
The result for `O=c1c2ccccc2nc2n1C(CSc1ccc(F)cc1)CN2` (configuration not stated) reads 0.69%.
For the molecule `c1ccc2c(c1)OCC(CNc1ncnc3nc[nH]c13)O2` (configuration not stated), the activation was 80.8% (active).
In the case of `COc1ccc(NS(=O)(=O)c2ccc(NC(=O)c3ccc(N(C)S(C)(=O)=O)cc3)cc2)cc1` it was 2.34%.
The result for `COc1ccc(C(=O)NC(=S)NNC(=O)c2c(-c3ccccc3)noc2C)cc1` reads 46.7% (active); that for `CCc1cccc(CC)c1NC(=O)COc1ccccc1C(=O)c1cc(C#N)c(=O)n(C2CCCCC2)c1`, 2.32%; that for `COc1ccc(C(=O)NNC(=O)c2cc(C)[nH]n2)cc1`, -1.68%.
The result for `Cc1nc(C(=O)NCc2ccccc2)sc1C1(C)CC(c2cccnc2)=NO1` (configuration not stated) reads 21.7% (active); that for `N#CC1(NC(=O)COC(=O)CCN=C2NS(=O)(=O)c3ccccc32)CCCCC1`, 0.35%; that for `Cc1ccc(C)c(CN2CCC(CNC(=O)Nc3ccc(C)c(F)c3)CC2)c1`, 2.73%.
Consider `COc1ccc(C(C#N)N2N=C(C)CC2(C)C)cc1` (configuration not stated), for which the activation was 0.73%.
The result for `CC(=O)Oc1ccccc1C(=O)Nc1ncc([N+](=O)[O-])s1` reads 20% (active).
As for `O=C(CCNC(=O)c1ccccc1)Nc1nc2ccccc2s1`, the activation was 2.26%.
Consider `C=CCOc1cccc(C2C(C(=O)c3ccc(C)o3)=C(O)C(=O)N2CCCn2ccnc2)c1` (configuration not stated), for which the activation was -0.44%.
The result for `OCCCC1CCCCN1Cc1nc(Cc2ccccc2Cl)no1` (configuration not stated) reads 1.04%.
The result for `CCc1noc(C)c1C(=O)NNC(=O)c1ccc(F)cc1` reads 0.43%.
The result for `CCCc1ccc(OCC(=O)NNC(=S)NC(=O)c2ccco2)cc1` reads 31.6% (active).
Turning to `O=C(CNC(=O)c1ccccc1)Oc1ccc([N+](=O)[O-])cc1`, the activation was 2.42%.
As for `CN(CC(=O)NCc1ccc(Cl)cc1)S(=O)(=O)c1cccs1`, the activation is 0.76%.
The result for `CC(Oc1ccc2ccccc2c1)C(=O)NNC(=S)NC(=O)c1ccco1` (configuration not stated) reads 33.9% (active); that for `O=C(NCc1ccccc1)C(c1ccccc1)N(C(=O)c1csnn1)c1ccc(F)cc1` (configuration not stated), 1.2%; that for `COc1ccc(/C=C2\SC(=S)N(CCCC(=O)NC3CCCC3)C2=O)cc1OC`, -1.19%.
For the molecule `COCCn1c(=O)[nH]c(=O)c2cc(C(=O)c3cc(OC)ccc3O)cnc21`, the activation was -0.31%.
`COc1ccc(OCCCn2cccc2/C=C2/C(=N)N3OC(C)=CC3=NC2=O)cc1`: the activation was 1.35%.
For `O=C1/C(=C\c2ccsc2)NC(=S)N1c1ccccc1`, the activation is 0.14%.
The result for `CCOc1ccc(CCNC(=O)C2CCN(c3ccc(N4CCOCC4)nn3)CC2)cc1OCC` reads -0.01%; that for `Cc1ccc(O)c(NC(=S)NC(=O)COc2ccc(Br)cc2)c1`, 51.9% (active); that for `Cn1c(C(=O)OC(C(=O)NC2CCCCC2)c2ccccn2)cc2sccc21` (configuration not stated), -2.18%.
Consider `O=C(CSc1ncnc2sccc12)N1CCN(C(=O)c2cccs2)CC1`, for which the activation is 1.17%.
The result for `Cc1ccc(CNC(=O)c2c(-c3ccccc3)noc2C)cc1` reads -1.84%; that for `Cc1cc2nc3n(c2cc1C)CC1CC(C(=O)NCCC(C)C)N(C)C31` (configuration not stated), 0.52%.
